PubChem BioAssay (NCI)
The panel holds about 79,000 compounds, 15% with a hit somewhere; the sample as a whole holds those more often. Activity calls are given as the source filed them. Rule as the data show it: active = growth inhibition above about 70%; inactive = the rest.

What was measured:
[1] = NCI Yeast Anticancer Drug Screen. Data for the rad52 strain (AID 147);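 also: 0% = growth of vehicle-treated control cultures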; conditions: S. cerevisiae rad52 mutant growth inhibition, stronger effect = higher value
Outline: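 Measured: yeast growth inhibition. System: strain with a defined DNA damage repair alteration. Reference: vehicle-treated control cultures.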

[2] = NCI Yeast Anticancer Drug Screen. Data for the wt1 strain (AID 149);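 also: 0% = growth of vehicle-treated wt1 cultures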; conditions: S. cerevisiae wt1 strain (SPY 50644) growth inhibition, stronger effect = higher value
Outline: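 Using yeast strain wt1, compound-induced growth inhibition was determined against vehicle-treated cultures.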

[3] = NCI Yeast Anticancer Drug Screen. Data for the mgt1 strain (AID 153); conditions: S. cerevisiae mgt1 mutant growth inhibition, stronger effect = higher value
Outline: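 After exposure of the mgt1 yeast mutant to compound, growth was measured and reported as inhibition compared with vehicle controls.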

[4] = NCI Yeast Anticancer Drug Screen. Data for the rad50 strain (AID 155);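 also: 0% = growth of vehicle-only cultures of the same strain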; conditions: S. cerevisiae rad50 strain growth inhibition, stronger effect = higher value
Outline: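 Relative growth inhibition (compound vs vehicle) was measured in yeast with a defined repair-gene alteration.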

[5] = NCI Yeast Anticancer Drug Screen. Data for the mec2-1 strain (AID 157); conditions: S. cerevisiae mec2-1 strain, stronger effect = higher value
Outline: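 Test agents were screened against the mec2-1 yeast strain, with defined DNA repair or cell cycle alteration. Growth was scored as inhibition against vehicle-only controls.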

[6] = NCI Yeast Anticancer Drug Screen. Data for the rad14 strain (AID 159);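 also: 0% = growth of vehicle-treated control cultures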; conditions: S. cerevisiae rad14 strain growth inhibition, stronger effect = higher value
Outline: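 Screen for anticancer potential: a yeast strain altered in DNA damage repair is grown with compound, and reduced growth is quantified against vehicle controls.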

[7] = NCI Yeast Anticancer Drug Screen. Data for the sgs1 mgt1 strain (AID 161);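 also: 0% = growth of cultures given vehicle only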; conditions: S. cerevisiae sgs1 mgt1 strain, stronger effect = higher value
Outline: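 Inhibition of yeast growth, normalised to vehicle-treated controls, is reported for a strain bearing genetic alterations in DNA damage repair.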

[8] = NCI Yeast Anticancer Drug Screen. Data for the CLN2oe strain (AID 163);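 also: 0% = growth of vehicle-only control cultures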; conditions: S. cerevisiae CLN2oe strain, stronger effect = higher value
Outline: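 Here, growth inhibition in a cell-cycle-altered yeast strain after compound exposure was quantified against vehicle control growth.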

[9] = NCI Yeast Anticancer Drug Screen. Data for the cln2 rad14 strain (AID 165);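 also: 0% = growth equal to vehicle treated cultures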; conditions: S. cerevisiae cln2 rad14 strain, stronger effect = higher value
Outline: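 Growth of compound-exposed yeast (cln2 rad14 genotype) measured and expressed as inhibition relative to vehicle.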

[10] = NCI Yeast Anticancer Drug Screen. Data for the bub3 strain (AID 167); conditions: S. cerevisiae bub3 mutant strain, stronger effect = higher value
Outline: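 Screening used yeast with an engineered genetic alteration affecting cell cycle control. Compound-exposed cultures were compared with vehicle cultures, and reduced growth was taken as inhibition.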

[11] = NCI Yeast Anticancer Drug Screen. Data for the wt2 strain (AID 169);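 also: 0% = growth of vehicle-treated yeast cultures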; conditions: S. cerevisiae wt2 strain growth inhibition, stronger effect = higher value
Outline: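 Genetically defined yeast strains from a DNA-repair/cell-cycle panel were used. Compound-exposed yeast growth was measured, and the inhibition was calculated relative to vehicle treatment.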

[12] = NCI Yeast Anticancer Drug Screen. Data for the mlh1 strain (AID 171);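 also: 0% = growth of vehicle-treated control cultures of the same strain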; conditions: S. cerevisiae mlh1 strain growth inhibition, stronger effect = higher value
Outline: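 Here the genetically defined yeast mutant is grown with each compound, and the extent to which its growth falls below that of vehicle-exposed cells is reported.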

[13] = NCI Yeast Anticancer Drug Screen. Data for the sgs1 strain (AID 173);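 also: 0% = growth of vehicle-only control cultures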; conditions: S. cerevisiae sgs1 mutant, stronger effect = higher value
Outline: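 Relative growth inhibition, referenced to vehicle, was determined in a yeast strain with a defined alteration affecting DNA damage repair or cell cycle control after compound exposure.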

[14] = NCI Yeast Anticancer Drug Screen. Data for the mlh1 rad18 strain (AID 175); conditions: S. cerevisiae mlh1 rad18 strain growth inhibition, stronger effect = higher value
Outline: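 In this whole-cell yeast screen, a strain with altered DNA damage repair is challenged with compound, and its growth is measured against matched vehicle-treated controls.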

[15] = NCI Yeast Anticancer Drug Screen. Data for the rad18 strain (AID 177); conditions: S. cerevisiae rad18 mutant growth inhibition, stronger effect = higher value
Outline: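 Screen uses a yeast strain with a defined lesion in DNA damage repair; compound effect is read as loss of growth compared to untreated vehicle cultures.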

[16] = NCI Yeast Anticancer Drug Screen. Data for the rad50EPP+ strain (AID 151);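 also: 0% = growth of vehicle-treated control cultures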; conditions: S. cerevisiae rad50 mutant strain, stronger effect = higher value
Outline: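 One strain with a rad50 alteration (rad50EPP+) was compound-treated, its growth then compared to that of vehicle controls.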

[17] = at 5.0 µM (retest, dose inferred, filed as 0.5)
[18] = at 50.0 µM (retest, dose inferred, filed as 5.0)

Measured: growth inhibition

S=c1[nH]c2c(Cl)c(Cl)c(Cl)c(Cl)c2[nH]1
inactive: [1]; at 1.2 µM 13% | [1]; at 3.7 µM 6% | [1]; at 11.0 µM 45% | [2]; at 1.2 µM 16% | [2]; at 3.7 µM -4% | [2]; at 11.0 µM 33% | [3]; at 1.2 µM 9% | [3]; at 3.7 µM 15% | [4]; at 1.2 µM -5% | [4]; at 3.7 µM -2% | [4]; [17] 33% | [4]; at 11.0 µM 59% | [5]; at 1.2 µM -28% | [5]; at 3.7 µM -11% | [5]; [17] 44% | [5]; at 11.0 µM 48% | [6]; at 1.2 µM -11% | [6]; at 3.7 µM 4% | [6]; at 11.0 µM 50% | [7]; [17] -10% | [8]; at 1.2 µM 9% | [8]; at 3.7 µM 3% | [8]; at 11.0 µM 48% | [9]; [17] 61% | [10]; at 1.2 µM -5% | [10]; at 3.7 µM 4% | [10]; [17] 44% | [10]; at 11.0 µM 66% | [11]; at 1.2 µM -12% | [11]; at 3.7 µM -3% | [11]; at 11.0 µM 24% | [12]; at 1.2 µM 2% | [12]; at 3.7 µM 22% | [13]; at 1.2 µM -3% | [13]; at 3.7 µM 10% | [13]; at 11.0 µM 54% | [14]; [17] 26% | [15]; at 1.2 µM 5% | [15]; at 3.7 µM 12% | [15]; at 11.0 µM 42%
active: [1]; at 33.0 µM 97% | [1]; at 100.0 µM 94% | [2]; at 33.0 µM 98% | [2]; at 100.0 µM 96% | [3]; at 11.0 µM 78% | [3]; at 33.0 µM 99% | [3]; at 100.0 µM 93% | [4]; at 33.0 µM 98% | [4]; [18] 92% | [4]; at 50.0 µM 90% | [4]; at 100.0 µM 96% | [5]; at 33.0 µM 98% | [5]; [18] 98% | [5]; at 50.0 µM 91% | [5]; at 100.0 µM 96% | [6]; at 33.0 µM 99% | [6]; at 100.0 µM 96% | [7]; [18] 97% | [8]; at 33.0 µM 97% | [8]; at 100.0 µM 95% | [9]; [18] 95% | [10]; at 33.0 µM 98% | [10]; [18] 95% | [10]; at 100.0 µM 95% | [11]; at 33.0 µM 96% | [11]; at 100.0 µM 96% | [12]; at 11.0 µM 75% | [12]; at 33.0 µM 98% | [12]; at 100.0 µM 94% | [13]; at 33.0 µM 97% | [13]; at 100.0 µM 96% | [14]; [18] 95% | [14]; at 50.0 µM 90.5% | [15]; at 33.0 µM 97% | [15]; at 100.0 µM 95%

O=C1CC(=O)N(C2CCCCC2)C(=O)N1c1ccccc1S(=O)(=O)Oc1ccccc1
active: [4]; [18] 99% | [5]; [18] 99% | [8]; at 100.0 µM 72% | [9]; [18] 80% | [14]; [18] 100%
inactive: [1]; at 1.2 µM 1% | [1]; at 3.7 µM 3% | [1]; at 11.0 µM 4% | [1]; at 33.0 µM 24% | [1]; at 100.0 µM 64% | [2]; at 1.2 µM 1% | [2]; at 3.7 µM -5% | [2]; at 11.0 µM -14% | [2]; at 33.0 µM 12% | [2]; at 100.0 µM 51% | [4]; at 1.2 µM -12% | [4]; at 3.7 µM -3% | [4]; [17] 66% | [4]; at 11.0 µM -12% | [4]; at 33.0 µM 5% | [4]; at 50.0 µM 38.6% | [4]; at 100.0 µM 33% | [5]; at 1.2 µM 11% | [5]; at 3.7 µM 0% | [5]; [17] 69% | [5]; at 11.0 µM -18% | [5]; at 33.0 µM 13% | [5]; at 50.0 µM 41% | [5]; at 100.0 µM 36% | [6]; at 1.2 µM -18% | [6]; at 3.7 µM -22% | [6]; at 11.0 µM -26% | [6]; at 33.0 µM -18% | [6]; at 100.0 µM 18% | [7]; [17] 3% | [7]; [18] 31% | [7]; at 50.0 µM 54.4% | [8]; at 1.2 µM 6% | [8]; at 3.7 µM -1% | [8]; at 11.0 µM 7% | [8]; at 33.0 µM 43% | [9]; [17] 60% | [9]; at 50.0 µM 68% | [10]; at 1.2 µM -13% | [10]; at 3.7 µM 0% | [10]; [17] 25% | [10]; at 11.0 µM 2% | [10]; at 33.0 µM 7% | [10]; [18] 42% | [10]; at 50.0 µM 58.4% | [10]; at 100.0 µM 32% | [11]; at 1.2 µM 0% | [11]; at 3.7 µM -33% | [11]; at 11.0 µM -27% | [11]; at 33.0 µM -3% | [11]; at 100.0 µM 41% | [12]; at 1.2 µM -10% | [12]; at 3.7 µM -19% | [12]; at 11.0 µM -11% | [12]; at 33.0 µM 7% | [12]; at 100.0 µM 46% | [13]; at 1.2 µM -7% | [13]; at 3.7 µM -5% | [13]; at 11.0 µM -1% | [13]; at 33.0 µM 20% | [13]; at 100.0 µM 56% | [14]; [17] 61% | [14]; at 50.0 µM 41.4% | [15]; at 1.2 µM -15% | [15]; at 3.7 µM -13% | [15]; at 11.0 µM -19% | [15]; at 33.0 µM -18% | [15]; at 100.0 µM 12%

CN(N=O)C(=O)N[C@@H](C=O)[C@@H](O)[C@H](O)[C@H](O)CO
inactive: [1]; at 1.2 µM 0% | [1]; at 3.7 µM 1% | [1]; at 11.0 µM 5% | [1]; at 33.0 µM 2% | [1]; at 100.0 µM 3% | [2]; at 1.2 µM 0% | [2]; at 3.7 µM -1% | [2]; at 11.0 µM 0% | [2]; at 33.0 µM -1% | [2]; at 100.0 µM 20% | [16]; at 1.2 µM 0% | [16]; at 3.7 µM 0% | [16]; at 11.0 µM 0% | [16]; at 33.0 µM -7% | [16]; at 100.0 µM 3% | [4]; at 1.2 µM -1% | [4]; at 3.7 µM -1% | [4]; at 11.0 µM 4% | [4]; at 33.0 µM -1% | [4]; at 50.0 µM 3.9% | [4]; at 100.0 µM -2% | [5]; at 1.2 µM -3% | [5]; at 3.7 µM -7% | [5]; at 11.0 µM -6% | [5]; at 33.0 µM 2% | [5]; at 50.0 µM -7.8% | [5]; at 100.0 µM -7% | [6]; at 1.2 µM -1% | [6]; at 3.7 µM -3% | [6]; at 11.0 µM -2%
